From PubChem BioAssay AID1730 (National Center for Advancing Translational Sciences (NCATS), 2009) come the findings set out here.

Results filed as inconclusive are left out. A call without a number means that no potency is given here. Calls of active or inactive are those of the source. The call rests on the fitted dose curve; in most records, active means well fitted inhibition curve with a large enough effect; inconclusive means small, poorly fitted or top-dose-only effect; inactive means no such curve, though single readings can be large or run the other way.

This assay in a line: Counterscreen Assay for Inhibitors of the ERK Signaling Pathway using a Homogeneous Screening Assay. As to conditions: AlphaScreen bead counterscreen in cell lysate, 5 h; series mostly up to 45.6 µM. Put shortly: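 Counter-screen for AlphaScreen artefacts: biotinylated rabbit IgG bridges streptavidin donor and protein-A acceptor beads. Lysates came from HEK293 cells given compound (up to 46 uM, 30 min, 37C) then vasopressin 25 nM, 5 min. Hill-derived AC50s; controls DMSO and 25 nM IgG.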
For the compound `CN(C)c1cc2c(Nc3ccc4c(cnn4Cc4ccccc4)c3)ncnc2cn1`, the Potency entry is “inactive”. In the case of `COc1ccc(CC(=O)Nc2cccc(-c3nnc(-c4ccc(C)cc4)o3)c2)cc1OC`, the Potency result is “inactive”.

Consider `CS(=O)(=O)CCNCc1nc(-c2ccc3ncnc(Nc4ccc(OCc5cccc(F)c5)c(Cl)c4)c3c2)cs1`, for which the Potency result is “inactive”. The figure for `N#CC(C#N)=c1ccc2c(c1)N1C3=C(CCCC3)CC3CCCCC31N=2` (stereo not drawn) is 4.47 µM (active); for `O=C(Nc1nccs1)c1cc2sccc2n1Cc1ccc(F)cc1` it is “inactive”; for `COc1ccc(-c2n(CC(=O)OC3CC(C)CCC3C(C)C)c3ccccc3[n+]2C)cc1` (stereo not drawn) it is “inactive”. The entry for `C=CS(=O)(=O)c1ccc(Oc2ccc(S(=O)(=O)C=C)cc2)cc1` is “inactive”; for `O=C(c1cccs1)c1no[n+]([O-])c1C(=O)c1cccs1` it is “inactive”.
